Measured values reported in PubChem BioAssay AID1259343 (VanderVen Lab, College of Veterinary Medicine, Cornell …, 2017).
About 2,900 (47%) of roughly 6,200 compounds were called active. Rule as the data show it: active = inhibition above about 50%; inactive = the rest. The set was probably picked from earlier hits. The list shows a part of the results.

Assay: Mycobacterium tuberculosis growth inhibition, primary screen (AID 1259343)
Settings: inhibition: at 10 µM, stronger effect = higher value; outcome: 10 uM

| Compound | inhibition |
| --- | --- |
| COc1ccc(C(C)Nc2ccc(C#N)cn2)cc1F (configuration not stated) | 94.3% (active) |
| COc1cc(OC)c(OC)cc1C=NNc1ccc(F)cc1F | 84.3% (active) |
| c1ccc2oc(COc3ccc4c(C5CC5)noc4n3)cc2c1 | 81.1% (active) |
| O=C(NCCc1cccs1)C(=O)NCc1cccc(F)c1 | 45.4% (inactive) |
| Clc1ccc(C=Nc2ccc3c(c2)OCO3)cc1 | 82.9% (active) |
| Cc1ccn2c(=O)nc(SCCc3ccccc3)nc2c1 | 88.3% (active) |
| O=C(N1CCc2ccccc2C1)N1c2ccccc2Sc2ccccc21 | -20% (inactive) |
| c1ccc(-c2nc3cc4ccccc4cc3[nH]2)nc1 | 17.5% (inactive) |
| O=c1cc(-c2ccccc2)nc2sc(Br)nn12 | 102% (active) |
| NC(Cc1ccc(C(F)(F)F)cc1)c1csc(Nc2cc(Oc3ccccc3)ncn2)n1 (configuration not stated) | 59.6% (active) |
| Cc1ccc(S(=O)(=O)NC(=O)c2cccc(F)c2)cc1C | 79% (active) |
| NC(=S)NN=Cc1ccc(Cl)cc1Cl | 86% (active) |
| Cc1cc2n(c1)CCn1c(C)ccc1-2 | -18.7% (inactive) |
| O=C(CSc1nn(-c2ccc(F)cc2)c(=S)s1)Nc1cc(F)ccc1F | -1.19% (inactive) |
| c1ccc(CSc2nn3cc(-c4ccccc4)nc3s2)cc1 | 16.3% (inactive) |
| O=C(Cc1cc(-c2ccc(F)cc2)on1)N1CCCc2ccccc21 | 56.2% (active) |
| CN(C)c1ccc(C=NC2=NN(c3ccccc3)CC2)cc1 | 90.3% (active) |
| C#CCN(CC=C)C(=O)c1cc(COc2cccc(C(F)(F)F)c2)on1 | 26.3% (inactive) |
| CCOc1ccc(C2C(c3nc4ccccc4s3)=C(O)C(=O)N2c2cc(C)on2)cc1OC (configuration not stated) | 46.5% (inactive) |
| C=CCOc1ccccc1CN(C(=O)CCl)c1ccc2c(c1)OCCO2 | 37.2% (inactive) |
| CCc1sc(-c2nnc(-c3cccc(OC)c3)o2)cc1C | 52.4% (active) |
| CC(C)CC(=O)NC(=S)NCc1ccccc1 | 52.5% (active) |
| CCCc1nc(N2CC[C@@H](c3ccc4ccccc4c3)[C@H](O)C2)no1 | 23% (inactive) |
| CCc1cc2c(=O)n(CCC(C)C)c(=S)[nH]c2s1 | -39.7% (inactive) |
| O=C(NC12CC3CC(CC(C3)C1)C2)c1cncc(Br)c1 | 50.2% (active) |

| Compound | inhibition |
| --- | --- |
| COC(=O)CCc1c(C)nc2c(c(-c3ccco3)nn2C2CCS(=O)(=O)C2)c1C (configuration not stated) | 24.9% (inactive) |
| O=c1cc(CSc2nc3ncc(Cl)cc3[nH]2)nc2ccc(Br)cn12 | 101% (active) |
| CC(C)c1ccc(Oc2ccc3nnnn3n2)cc1 | 55.6% (active) |
| O=[N+]([O-])c1ccc(C=NNc2ccc(Cl)cc2)o1 | -17.5% (inactive) |
| COc1ccc(-c2nc(CNc3ccc(C)c(F)c3)no2)cc1 | 91.5% (active) |
| O=C(c1ccc2c(c1)OCO2)C1CCCN(Cc2c(F)cccc2Cl)C1 (configuration not stated) | -16.5% (inactive) |
| Cc1cc(C)cc(NC(=O)c2c[nH]c3c(c(C)nn3-c3ccccc3)c2=O)c1 | 45.9% (inactive) |
| COc1ccccc1OCCCOc1ccc(F)cc1 | 35.7% (inactive) |
| N#Cc1ccc(S(=O)(=O)NC(=O)c2sccc2C2CC2)cc1 | 67.6% (active) |
| CSc1ccccc1OCc1cc(C(=O)N(C)Cc2ccc(F)cc2)no1 | 15.7% (inactive) |
| O=C(Nc1cccc(-c2cccc(Cl)c2)c1)C1CCN(C(=O)c2csnn2)CC1 | -4.87% (inactive) |
| Cc1cccc(C(=O)O)c1O | 23.2% (inactive) |
| N#CC1(NC(=O)c2ccc(-c3nc(C4CC4)no3)cc2)CCSC1 (configuration not stated) | 80.6% (active) |
| Cc1cc(Br)c2c(c1)C1(OCCO1)C(=O)N2 | -4.59% (inactive) |
| c1cc2c(cc1-c1csc(NCC3CCC3)n1)OCCCO2 | 3.11% (inactive) |
| c1ncc(-c2ccc(NCC3CCOCC3)cc2)o1 | 35.5% (inactive) |
| C=CCOc1ccc(C=C2N=C(c3ccccc3I)OC2=O)cc1OC | -4.12% (inactive) |
| O=C(NCc1ccccc1)c1c(O)nc2sccn2c1=O | 63.3% (active) |
| CONC(=O)c1oc2c(ccc3ccccc32)c1C | 21.5% (inactive) |
| O=[N+]([O-])c1ccc(C=NN(c2ccccc2)c2ccccc2)o1 | 47.1% (inactive) |
| O=C(O)c1cc(-c2ccccc2Cl)nc2cc(-c3ccccc3)nn12 | 96.6% (active) |
| CC(=NCCCn1ccnc1)c1c(-c2ccccc2)[nH]n(-c2nc3ccccc3s2)c1=O | 52.5% (active) |
| O=C(Nc1cccc(-c2cccc(F)c2)c1)C1CCN(Cc2cccc3cnccc23)CC1 | 75.2% (active) |
| COc1cccc(Oc2cncnc2-c2ccc(OC)cc2O)c1 | 76.5% (active) |
| CCOC(=O)c1ccc(NC(=O)CSc2nc(=O)n3ccccc3n2)cc1 | 90.4% (active) |

| Compound | inhibition |
| --- | --- |
| O=[N+]([O-])c1cc(Cl)ccc1Oc1ccc2ccccc2c1 | 77.2% (active) |
| CCCCSc1nnc2c(n1)OC(C)(CC)Nc1ccccc1-2 (configuration not stated) | -11.3% (inactive) |
| CC(C)CCNCC(O)CON=C1c2ccccc2-c2ccccc21 (configuration not stated) | 84.8% (active) |
| Nc1nnc(Sc2ncc([N+](=O)[O-])s2)s1 | 102% (active) |
| CCCCN(C)C1=CC2=CC(=C(C#N)C#N)CCC2CC1 (configuration not stated) | 45.5% (inactive) |
| O=S(=O)(c1ccc(F)c(F)c1)N1CCN(c2ccc(O)cc2)CC1 | 56.7% (active) |
| CC(C)C(=O)Nc1sc2c(c1-c1nc3ccccc3s1)CCN(C(C)C)C2 | 95.2% (active) |
| CN1CCc2c(sc(NC(=O)c3ccccc3)c2-c2nc3ccccc3s2)C1 | 29.3% (inactive) |
| COC(=O)c1cc(-c2ccc(C)cc2)on1 | 88.9% (active) |
| COc1ccccc1OCCCCOc1ccc(I)cc1 | 91.3% (active) |
| Cc1ccc(-c2nc3c(NCc4cccc(N(C)C)c4)nccc3[nH]2)cc1 | 65.2% (active) |
| CC(C)c1ccc(S(=O)(=O)c2ccc(Cl)cc2)cc1 | -10.2% (inactive) |
| CC1CCN(S(=O)(=O)NCCc2ccccc2F)CC1 | 82.6% (active) |
| Cc1cc2ncn(Cc3ccc(C(C)C)cc3)c2cc1C | -9.75% (inactive) |
| COc1cccc(Nc2nc(C(N)Cc3ccc(F)cc3)cs2)n1 (configuration not stated) | 86.6% (active) |
| O=C1CCCN1CCC1CCN(Cc2nc(-c3ccc(Cl)cc3)no2)CC1 | 74% (active) |
| COc1ccc(O)c(C=Nc2ccc3c(c2)OCO3)c1 | 65.5% (active) |
| O=C(NS(=O)(=O)c1ccccc1)c1cccc(Cl)c1 | 88.3% (active) |
| Cc1cc(C(=O)Nc2nc(C(C)(C)C)cs2)c(C)o1 | 60.2% (active) |
| Cc1ccc(Sc2cncc3sc(C(N)=O)cc23)cc1 | 68% (active) |
| Cc1cc(NC(=O)c2ccco2)n(-c2nc3c(c(=O)[nH]2)CCC3)n1 | 101% (active) |
| Cc1cc(OCCN2CCN(Cc3ccccc3)CC2)ccc1I | 88.7% (active) |
| COCc1cccc(C(=O)Nc2ccc(C(C)(C)C)cc2)c1 | 60.8% (active) |
| CN1CCN(Cn2nc(-c3ccc4c(c3)OCO4)oc2=S)CC1 | 86.7% (active) |
| Cn1nnnc1SCC(=O)Nc1ccc2oc3ccccc3c2c1 | 36.7% (inactive) |

| Compound | inhibition |
| --- | --- |
| Cc1nc([N+](=O)[O-])cn1CCC(=O)NOCc1ccccc1 | -5.24% (inactive) |
| c1cc(NC2CCCCCCC2)cc(-c2cnco2)c1 | 71.3% (active) |
| Oc1c(C(c2ccc(Br)cc2)N2CCCC2)ccc2cccnc12 (configuration not stated) | 77.3% (active) |
| FC(F)(F)c1nnc2ccc(NCCC3CCCC3)nn12 | 18% (inactive) |
| O=C1OC(c2ccccc2)OC(=O)C1=Cc1ccc(OCc2ccc3c(c2)OCO3)cc1 (configuration not stated) | 84.2% (active) |
| O=C(NCCC(=O)N1CCCC1)c1ccc(-c2ccc(Cl)cc2)o1 | 86.7% (active) |
| N#Cc1ccc(NS(=O)(=O)c2ccc(F)c(Cl)c2)nc1 | 27% (inactive) |
| COc1cccc(-n2cc(CN(C)Cc3cc4ccccc4[nH]3)cn2)c1 | 41.5% (inactive) |
| Cc1ccc(-c2cnn3c(NCCOCCO)cc(C(C)(C)C)nc23)cc1 | -3.38% (inactive) |
| CCCCC(CC)CNc1ncnc2sccc12 (configuration not stated) | 59.1% (active) |
| CNC(=O)c1cc(Oc2ccc(NC(=O)Nc3ccc(Cl)c(C(F)(F)F)c3)c(F)c2)ccn1 | 34.8% (inactive) |
| O=C(NC1(c2ccc(Cl)cc2)CCC1)c1cnsn1 | 60.1% (active) |
| CC1CCC(NC(=O)CSc2nnc(C(C)C)o2)CC1 (configuration not stated) | 32.9% (inactive) |
| C=Cc1ccc(Cn2cc(C(=O)NCc3ccco3)sc2=O)cc1 | 7.16% (inactive) |
| Cc1cn2nc(NC3CCc4ccccc43)sc2n1 (configuration not stated) | 41.4% (inactive) |
| Fc1ccc(-c2noc3nc(NC4CC4)ccc23)cc1 | 92.9% (active) |
| Fc1ccc(NN=Cc2ccccn2)c(F)c1 | 103% (active) |
| CN(Cc1ccc(-n2cccn2)cc1)S(=O)(=O)c1cccs1 | 10.7% (inactive) |
| Cc1cc(NC(=O)c2ccc(CN3C(=O)CC4(CCCC4)C3=O)cc2)ccc1Cl | -6.77% (inactive) |
| C=CCN(C(=O)c1cccc(OC)c1)c1nc2ccccc2s1 | -37.8% (inactive) |
| COc1ccc(-c2nc(C=CC(=O)N3CCCC4CCCCC43)cs2)cc1 (configuration not stated) | 62.1% (active) |
| Cc1ccccc1CN1CCN2C(C(=O)Nc3ccc(-n4cccc4)cc3)=COC2=NC1=O | 88.2% (active) |
